Test results as given in PubChem BioAssay AID485270 (The Scripps Research Institute Molecular Screening Center, 2010).
Out of some 330,000 compounds screened, about 5,800 (1.8%) were called active. No stated cut-off is given here; in the data, active means inhibition mostly above about 38% (no sharp cut-off); inactive means mostly below about 40%. Many of the other results were omitted from the sample, so actives are more common in it than they were.

Each compound was assayed against Orexin/Hypocretin receptor type 1 (Homo sapiens) (UniProt O43613) (assay: antagonists of human orexin 1 receptor (OX1R) (AID 485270;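 further: 0% = agonist challenge alone and 100% = reference antagonist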)). Details: OX1R-expressing cells, FRET antagonist read-out; at 6.6 µM; stronger effect = higher value.
Sequence of Orexin/Hypocretin receptor type 1 (Homo sapiens) (O43613 whole entry, looked up): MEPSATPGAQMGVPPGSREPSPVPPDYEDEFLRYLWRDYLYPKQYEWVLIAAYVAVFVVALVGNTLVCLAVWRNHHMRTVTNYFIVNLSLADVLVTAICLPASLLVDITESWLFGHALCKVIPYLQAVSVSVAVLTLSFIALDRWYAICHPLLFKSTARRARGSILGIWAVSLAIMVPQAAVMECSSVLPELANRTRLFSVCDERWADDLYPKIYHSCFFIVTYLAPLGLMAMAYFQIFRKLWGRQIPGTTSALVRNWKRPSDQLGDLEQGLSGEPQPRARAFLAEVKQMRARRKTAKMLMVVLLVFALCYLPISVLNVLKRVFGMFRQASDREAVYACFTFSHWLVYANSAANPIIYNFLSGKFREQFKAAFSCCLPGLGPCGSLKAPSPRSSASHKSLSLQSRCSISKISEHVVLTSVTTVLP

| SMILES | inhibition |
| --- | --- |
| CCc1ccc(C(=O)N2CCN(S(=O)(=O)c3sc(C(=O)O)c(C)c3C(=O)O)CC2)cc1 | 0.64% (inactive) |
| CC(=O)c1c(OCC(=O)N(C)C2CCCCC2)ccc2c(C)cc(=O)oc12 | 2.71% (inactive) |
| O=C1c2ccccc2C(=O)c2c1cccc2N1CCN(Cc2ccccc2)CC1 | 14.2% (inactive) |
| COc1ccc(-c2csc3nc(-c4ccccc4F)oc(=O)c23)cc1OC | 46.9% (active) |
| Cc1ccc(C)c(NC(=O)CN(C)C(=O)COc2ccc3ccccc3c2)c1 | 19.9% (inactive) |
| Cc1nn(-c2ccccc2)nc1C(=O)OCC(=O)N1CCCCC1C (stereo not drawn) | 8.79% (inactive) |
| COc1ccc(OC)c(NC(=O)C2CCCN2S(=O)(=O)c2cccc3nsnc23)c1 (stereo not drawn) | 44.2% (active) |
| CCN(CC)C(=O)[C@H]1C[C@H](CC(=O)NCC23CC4CC(CC(C4)C2)C3)C(=O)N2CCc3c([nH]c4cc(CCC(=O)N(C)C)ccc34)[C@]12C | 5.23% (inactive) |
| CC(C)(C)c1cnnn1-c1ccc([N+](=O)[O-])cc1 | 29.6% (inactive) |
| Cc1ccc(S(=O)(=O)N(C)C)cc1NC(=O)C(C)OC(=O)c1ccc2ccccc2n1 (stereo not drawn) | 7.22% (inactive) |
| c1ccc(-c2nnc(SCc3nc4ccccc4[nH]3)o2)cc1 | 16.7% (inactive) |
| COc1ccc(NC(=O)c2ccccc2[N+](=O)[O-])cc1OC | 10.8% (inactive) |
| C[C@@H]1CN([C@@H](C)CO)C(=O)c2cccc(NS(=O)(=O)c3ccc(F)cc3)c2O[C@H]1CN(C)C(=O)NC1CCCCC1 | 11.9% (inactive) |
| COC(=O)CSc1snnc1-c1ccc(Cl)c(Cl)c1 | 33.7% (inactive) |
| Cc1ccc(C(=O)N2CCN(C(=O)N3CCOCC3)CC2)cc1 | 5.22% (inactive) |
| Cc1scc(C(=O)NNC(=S)NCc2ccccc2)c1C | 11.1% (inactive) |
| C=CC[C@@H](CC(=O)N[C@@H](CO)Cc1ccccc1)C(=O)NCCOC(=O)[C@@H](CC=C)CC(=O)OC(C)(C)C | 14.3% (inactive) |
| CC1CN(C(=O)c2ccc([N+](=O)[O-])s2)CC(C)O1 (stereo not drawn) | 49.6% (active) |
| N#C/C(=C1\CCCN1)c1nc(-c2ccccc2)cs1 | 84.1% (active) |
| Cc1cccc(NC(=O)CSc2nc3[nH]ncc3c(=O)[nH]2)c1 | 10.4% (inactive) |

| SMILES | inhibition |
| --- | --- |
| CC1CCCCC1NC(=O)CCS(=O)(=O)c1cccc2nonc12 (stereo not drawn) | 57.3% (active) |
| CC(C)(C)OC(=O)C[C@@H]1C/C=C\C[C@@H](CC(=O)N[C@@H](CO)Cc2ccccc2)C(=O)N2CCC[C@H]2COC1=O | 16.2% (inactive) |
| CN1C(=O)[C@H]2[C@@H](/C=C/c3ccccc3)N3C(=O)CN(Cc4ccc(-c5ccccc5)cc4)C(=O)[C@@]3(C)[C@H]2C1=O | -0.45% (inactive) |
| CCOC(=O)C1=CN(Cc2ccc(Br)cc2)S(=O)(=O)NC1C (stereo not drawn) | 8.5% (inactive) |
| Cc1ccc(C(=O)O/N=C(\N)c2ccccn2)cc1Cl | 14.1% (inactive) |
| Cc1ccc(C)c(N2CCN(S(=O)(=O)c3c(C)[nH]c(C)c3C(=O)N3CCCC3)CC2)c1 | 5.67% (inactive) |
| CCC(=C/c1sc2ccc3ccccc3c2[n+]1C)/C=C1\Sc2ccc3ccccc3c2N1C | 42.8% (active) |
| Cc1cccc(-n2ncc3c(=O)[nH]c(SCC(=O)Nc4cc(C)on4)nc32)c1 | 10.5% (inactive) |
| CN(C)C(=O)c1coc2nc3ccccc3nc12 | 7.78% (inactive) |
| CSc1ncccc1C(=O)NCC(c1ccco1)N1CCCCC1 (stereo not drawn) | 1.61% (inactive) |
| COC(=O)C1=C(C)N(Cc2ccccc2)C(=NCCCOC(C)C)N[C@H]1c1ccccc1 | 10.8% (inactive) |
| CC(NCC(=O)Nc1ccccc1C(=O)NC1CC1)c1ccccc1Cl (stereo not drawn) | 29.4% (active) |
| Fc1ccccc1-c1cc2cc3c(cc2cn1)OCO3 | 66% (active) |
| CC(C)(C)n1ncc2c(=O)n(Cc3c(Cl)cccc3Br)cnc21 | 11.1% (inactive) |
| CCn1c(SCC(=O)c2ccc3ccccc3c2)nnc1-c1cccs1 | 79.6% (active) |
| O=C(Nc1ccc(N2CCOCC2)cc1)c1cccc(S(=O)(=O)N2CCOCC2)c1 | 1.87% (inactive) |
| CN1CCN(C(=O)c2ccc(-c3ccc(Br)cc3)o2)CC1 | 8.86% (inactive) |
| CCN(CC)c1ccc(NC(=O)c2ccc(Cl)nc2)cc1 | 17.1% (inactive) |
| O=C(c1ccc(N2CCOCC2)c([N+](=O)[O-])c1)N1CCN(c2ccccc2F)CC1 | 7.32% (inactive) |
| O=C(NCc1ccccc1)c1onc(CSc2ccncc2)c1C(=O)NCc1ccccc1 | 16.4% (inactive) |

| SMILES | inhibition |
| --- | --- |
| Cc1ccc(S(=O)(=O)NCC(C)NS(C)(=O)=O)cc1 (stereo not drawn) | 4.32% (inactive) |
| O=C(NCC1CC1)c1onc(CSc2ccccc2)c1C(=O)NCC1CC1 | 28.4% (inactive) |
| Cc1ccc(C(=O)N/C(=C/c2ccc(-c3cccc([N+](=O)[O-])c3)o2)C(=O)NCCCN(C)C)cc1 | 63.9% (active) |
| CC(Sc1ccccc1F)C(=O)Nc1cccc(S(=O)(=O)N2CCOCC2)c1 (stereo not drawn) | 9.63% (inactive) |
| C[C@H](NC(=O)c1ccccc1Cl)C(=O)OCC(=O)N1CCN(c2ccccc2)CC1 | 3.17% (inactive) |
| O=C(COc1cccnc1[N+](=O)[O-])Nc1ccc(Cl)cc1F | 9.99% (inactive) |
| c1ccc2sc(NN=C3CCCC3)nc2c1 | 3.98% (inactive) |
| COc1ccc(C)cc1NC(=O)CSc1cccc[n+]1[O-] | -5.73% (inactive) |
| CNC[C@H]1Oc2c(NC(=O)C3CCCCC3)cccc2C(=O)N([C@H](C)CO)C[C@@H]1C | 6.17% (inactive) |
| O=C(c1ccco1)N1CCN(C(=O)C2CCCN(S(=O)(=O)c3cccc4nsnc34)C2)CC1 (stereo not drawn) | 59.8% (active) |
| Cc1ccccc1NCC(=O)N/N=C\c1ccc([N+](=O)[O-])s1 | 20.9% (inactive) |
| CC(C)N(C(=O)[C@H]1C[C@H](CC(=O)NC(C)(C)C)C(=O)N2CCc3c([nH]c4ccc(Cl)cc34)[C@]12C)C(C)C | 8.54% (inactive) |
| C=CCn1c(SCc2c(C(=O)OC)sc(N)c2C(=O)OC)nnc1-c1ccc(Cl)cc1 | 45.4% (active) |
| Cc1ccccc1-n1cc(CNC(=O)C2CCC(=O)N(C3CC3)C2)cn1 (stereo not drawn) | 15.2% (inactive) |
| COc1ccc(Br)cc1CN(C)CC(=O)Nc1cc([N+](=O)[O-])ccc1OC | 12.8% (inactive) |
| CN(c1ccccc1)S(=O)(=O)c1cccc(NC(=O)Cc2c(F)cccc2Cl)c1 | 26.3% (inactive) |
| O=C(N/N=C/c1c[nH]c2ccccc12)c1ccccc1O | -0.06% (inactive) |
| CC(=O)Nc1ccc(S(=O)(=O)NCC(=O)OCC(=O)c2ccc[nH]2)cc1 | 7.15% (inactive) |
